Results on 40 molecules are retold here after PubChem BioAssay (NCATS).

Results filed as inconclusive are left out. A call without a number means that no potency is given here. Active and inactive are the calls of the source. The call rests on the fitted dose curve; in most records, active means well fitted inhibition curve with a large enough effect; inconclusive means small, poorly fitted or top-dose-only effect, or effect the other way; inactive means no such curve, though single readings can be large or run the other way.
Potency means the concentration at half of the fitted maximal effect.

This assay is described as follows: High Content Imaging Cell-Based qHTS for Inhibitors of the mTORC1 Signaling Pathway in MEF Cells (AID 2667). To be noted: series mostly up to 38.3 µM. From the text: NIH Molecular Libraries Probe Production Centers Network [MLPCN]
NIH Chemical Genomics Center [NCGC]
Assay Submitter (PI): Blenis, John; Hoffman, Greg; Harvard University
NCGC Assay Overview: The mammalian target of rapamycin (mTOR) is an intracellular serine/threonine kinase Aberrant regulation of mTOR signaling plays a causative role in a number of human diseases, including cancer, benign tumors such as lymphangioleiomyomatosis (LAM) and Tuberous Sclerosis Complex (TSC), and metabolic diseases such as diabetes and obesity. This project aims to identify inhibitors of ribosomal protein S6 (rpS6) phosphorylation. The phosphorylation of rpS6 is a key event downstream of mTOR activation. The assay uses a phospho-specific antibody of phospho-rpS6 to detect inhibitors of mTOR activation. Mutations in the Tsc1 and Tsc2 genes are the underlying genetic lesions responsible for TSC, causing constitutive activation of the mTORC1 pathway and leading to profound effects on cell metabolism. Aberrant metabolism in cancer has recently received significant attention as a target to develop therapeutic agents in the treatment of cancer.1 As Tsc2-/- cells have lost the ability to respond to energy and growth factor deprivation, these cells are unable to properly down regulate cellular biosynthetic processes in response to metabolic stress, and are thus extremely sensitive to glucose deprivation-induced death.2 A central goal of this project is to explore the unique cell survival and metabolic properties of cells with Tsc1 or Tsc2 by screening for compounds that selectively target the Tsc2-/- MEFs by screening both Tsc2-/- and WT MEF cell lines. We hope to better understand these aspects of TSC physiology in order to exploit them for therapeutic benefit.
NCGC IN Cell Assay Protocol:
For quantitative high throughput analysis of mTORC1 signaling, we developed a cell-based assay for immuno-fluorescence based detection of rpS6 phosphorylation on the Acumen Explorer that will be used a platform for the primary small molecule screen. Mouse embryonic fibroblasts (MEFs) are cultured in 1536-well plates using DMEM + 10% FBS. Twenty-four hrs after plating, test compounds (solubilized in DMSO) are delivered and incubated with the cells for 24 hrs at 37 degree Celsius. Following the incubation, media with compound is aspirated and the cells are fixed in 4% paraformaldehyde (PFA) containing PBS + 0.2% TX-100. Next, PFA is aspirated, cells are washed two times with PBS plus 0.2% TX-100 and the cells are blocked for 1 hr at room temperature (blocking buffer: LiCOR Blocking Buffer plus 0.2% TX-100). This is followed by aspiration and staining with Alexa-488 conjugated-phospho-rpS6 Ser235/236 antibody for 2 hours at room temperature (Cell Signaling Technology # 4803, 1:50 dilution in blocking buffer). Cells are washed two times with PBS plus 0.2% TX-100, and stained with 10 uM propidium iodide (PI) for 20-25 minutes for cell number measurement (1:500 dilution of Hoescht staining is also added for IN Cell imaging). Active wells which are selected (based on Acumen results) are imaged on the IN Cell 1000 (GE Healthcare) using the D360/40X and HQ480/40X excitation filters for the Hoechst and Alexa-488 cytoplasmic stains, respectively. The fluorescence emission filters used were HQ460/40M and HQ535/50M for the Hoechst and Alexa-488 cytoplasmic stains, respectively. The normalized phospho-S6 staining is calculated as the ratio of […] for the single concentration rapamycin control ([…] nM) and DMSO columns. […] Inhibition of the pathway is defined based on the normalized phospho-S6 intensity in rapamycin treated cells. Each treatment is reported as the % positive cells in the well, where thresholds are defined by selecting wells with the highest and lowest signal and differentiating between the % non-active and % active populations. […]
(In general: Quantitative high-throughput screening tests each substance at several concentrations.)
For the molecule `CN1CCN(C2=Nc3cc(Cl)ccc3Nc3ccccc32)CC1`, the Potency result is “inactive”. Regarding `O=c1[nH]cc(F)c(=O)[nH]1`, the Potency result was “inactive”. Regarding `COc1cc2c(c(OC)c1OC)-c1ccc(OC)c(=O)cc1[C@@H](NC(C)=O)CC2`, the Potency result is “inactive”. With `CCCCc1oc2ccccc2c1C(=O)c1cc(I)c(OCCN(CC)CC)c(I)c1`, the Potency was 13.1 µM (active).

As for `O=c1c(-c2ccc(O)cc2)coc2cc(O)cc(O)c12`, the Potency entry was “inactive”. With `CC(COc1ccccc1)N(CCCl)Cc1ccccc1` (stereo not given) the entry was “inactive”; with `CC[N+](CC)(CC)CCOc1cccc(OCC[N+](CC)(CC)CC)c1OCC[N+](CC)(CC)CC`, “inactive”; with `Nc1nc2c(ncn2COC(CO)CO)c(=O)[nH]1`, “inactive”. On to `C[C@H]1c2cccc(O)c2C(O)=C2C(=O)[C@]3(O)C(O)=C(C(N)=O)C(=O)[C@@H](N(C)C)[C@@H]3[C@@H](O)[C@@H]21`, for which the Potency result was “inactive”.

Take `Clc1ccccc1C(c1ccccc1)(c1ccccc1)n1ccnc1`: the Potency entry was “inactive”.

With `O=C1c2c(O)ccc(O)c2C(=O)c2c(NCCNCCO)ccc(NCCNCCO)c21`, the Potency entry is “inactive”. In the case of `NC(=O)OCC(COC(N)=O)c1ccccc1`, the Potency entry was “inactive”. For `CS(=O)(=O)Nc1ccc([N+](=O)[O-])cc1Oc1ccccc1`, the Potency result was “inactive”. Take `NCCS(=O)(=O)O`: the Potency entry is “inactive”. With `O=C1N(c2ccccc2)c2ccccc2C1(Cc1ccncc1)Cc1ccncc1`, the Potency entry was “inactive”. With `COc1ccc(C2CNC(=O)C2)cc1OC1CCCC1` (stereo not given) the entry was “inactive”.

Regarding `NS(=O)(=O)c1cc2c(cc1Cl)NCNS2(=O)=O`, the Potency entry is “inactive”. Turning to `COC(=O)Nc1nc2ccc(C(=O)c3cccs3)cc2[nH]1`, the Potency result was “inactive”.

Regarding `O=C(c1ccc(F)cc1)C1CCN(CCn2c(=O)[nH]c3ccccc3c2=O)CC1`, the Potency entry is “inactive”. On to `NCCc1cnc[nH]1`, for which the Potency entry was “inactive”. Turning to `Cc1ccc(C(=O)Nc2ccc(S(=O)(=O)O)c3cc(S(=O)(=O)O)cc(S(=O)(=O)O)c23)cc1NC(=O)c1cccc(NC(=O)Nc2cccc(C(=O)Nc3cc(C(=O)Nc4ccc(S(=O)(=O)O)c5cc(S(=O)(=O)O)cc(S(=O)(=O)O)c45)ccc3C)c2)c1`, the Potency result is “inactive”. Turning to `CCN1CCCC1CNC(=O)c1cc(S(=O)(=O)CC)c(N)cc1OC` (stereo not given), the Potency result was “inactive”. With `NCCCCCC(=O)O`, the Potency result is “inactive”. As to `CCOC(=O)c1ncn2c1CN(C)C(=O)c1cc(F)ccc1-2`, the Potency result is “inactive”. With `O=C(Nc1ccc([N+](=O)[O-])cc1Cl)c1cc(Cl)ccc1O` the figure was 2.07 µM (active). For the molecule `CC(C(=O)O)c1cccc(C(=O)c2ccccc2)c1` (stereo not given), the Potency result is “inactive”.

As to `CC(C)Cc1ccc(C(C)C(=O)O)cc1` (stereo not given), the Potency entry is “inactive”. With `COc1ccccc1OCC(O)CN1CCN(CC(=O)Nc2c(C)cccc2C)CC1` (stereo not given) the entry was “inactive”. For the molecule `Cc1cc(C(C)(C)C)cc(C)c1CC1=NCCN1`, the Potency result is “inactive”. As for `CCC1(C)CC(=O)NC1=O` (stereo not given), the Potency entry is “inactive”.

For the molecule `CN1C(C(=O)Nc2ccccn2)=C(O)c2ccccc2S1(=O)=O`, the Potency result was “inactive”. As to `Cc1cn([C@H]2C=C[C@@H](CO)O2)c(=O)[nH]c1=O`, the Potency result is “inactive”. As to `CN1CCC(=C2c3ccccc3C=Cc3ccccc32)CC1`, the Potency entry was “inactive”. Turning to `Cn1c(=O)c2c(ncn2C)n(C)c1=O`, the Potency entry was “inactive”. Turning to `NC12CC3CC(CC(C3)C1)C2`, the Potency result is “inactive”. For the molecule `CC#C[C@]1(O)CC[C@H]2[C@@H]3CCC4=CC(=O)CCC4=C3[C@@H](c3ccc(N(C)C)cc3)C[C@@]21C`, the Potency is 11.7 µM (active). As to `Cc1cn([C@H]2C[C@H](N=[N+]=[N-])[C@@H](CO)O2)c(=O)[nH]c1=O`, the Potency result is “inactive”. With `COc1cc2nc(N(C)CCCNC(=O)C3CCCO3)nc(N)c2cc1OC` (stereo not given) the entry was “inactive”; with `CN(C)c1nc(N(C)C)nc(N(C)C)n1`, “inactive”. On to `CN1C2CCC1CC(OC(=O)C(CO)c1ccccc1)C2` (stereo not given), for which the Potency entry was “inactive”.
